# Pf growth 96h – Primary qHTS for delayed death inhibitors of the malarial parasite plastid, 96 hour incubation | 6.9% of 320,000 active | Potency, µM (top dose mostly 28.7 µM), for inactives: at the highest dose activity change, negative = inhibition, usual class: inhibitors | P. falciparum luciferase reporter growth, 96 h; further: potency means the concentration at half of the fitted maximal effect
#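 Luminescence readout: decreased luciferase signal marks inhibited growth of reporter-expressing P. falciparum in infected red cells (2% hematocrit, 0.05% parasitemia final), exposed to compound two generations (96 h, 37 C, 5% CO2).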
# Giardia FBPA inh-1 – qHTS Assay for Inhibitors of Fructose-1,6-bisphosphate Aldolase from Giardia Lamblia. 0.71% of 290,000 active. AID 2451, 2010. purified Giardia FBPA. Potency, µM (titrated, usually from 59.6 µM), for inactives: at the highest dose activity, negative = inhibition, most hits filed as inhibitors; further: potency means the concentration at half of the fitted maximal effect; nearly all actives have a fitted effect of over 55% in size
# Target sequence (A8B2U2 whole entry, looked up): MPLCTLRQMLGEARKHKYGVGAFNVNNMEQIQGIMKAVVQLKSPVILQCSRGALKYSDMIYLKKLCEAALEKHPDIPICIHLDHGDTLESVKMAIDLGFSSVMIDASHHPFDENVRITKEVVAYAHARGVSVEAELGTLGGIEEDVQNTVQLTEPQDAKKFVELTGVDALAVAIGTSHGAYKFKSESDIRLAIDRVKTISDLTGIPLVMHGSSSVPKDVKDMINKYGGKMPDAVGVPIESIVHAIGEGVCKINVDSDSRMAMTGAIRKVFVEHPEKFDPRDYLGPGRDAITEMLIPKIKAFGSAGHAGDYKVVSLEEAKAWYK
#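 Giardia FBPA (40 nM reagent) was preincubated 10 min at RT with compound (up to 57.5 uM final), then substrate plus GAPDH/TPI/NAD/arsenate coupling system with diaphorase/resazurin was added; resorufin fluorescence (525/598 nm) was read after 20 min.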
# Pf growth 48h – Primary qHTS for delayed death inhibitors of the malarial parasite plastid, 48 hour incubation; P. falciparum luciferase growth in erythrocytes, 48 h; Potency, µM (doses to about 28.7 µM), without a hit: at the top dose activity change, negative = inhibition, most hits filed as inhibitors; 5.9% of 310,000 active; further: potency means the concentration at half of the fitted maximal effect
#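 Compounds are pin-transferred into medium, infected erythrocytes (2% hematocrit, 0.1% parasitemia final) are added, and plates sit one parasite generation at 37 C in 5% CO2. Detection reagent is then added and luminescence measured.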
# Sm TGR block – qHTS Assay for the Inhibitors of Schistosoma Mansoni Peroxiredoxins | Schistosoma mansoni thioredoxin glutathione reductase (TGR), Q962Y6 | purified TGR, DTNB reduction, TNB absorbance 405 nm | Potency, µM (series often up to 114 µM), for the others: at the top dose activity change, negative = inhibition, actives largely listed as inhibitors | 3% of 360,000 active | AID 485364, 2010; further: potency means the concentration at half of the fitted maximal effect; nearly all actives have a fitted effect of over 60% in size
#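 First, TGR (20 nM dispensed) and NADPH were mixed with compound. Second, a 15 min room-temperature incubation followed. Third, further NADPH and then DTNB were added to start the reaction. Finally, TNB absorbance was monitored kinetically.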
# HCMV antiviral – qHTS Assay for inhibitors of the human cytomegalovirus (HCMV); HFF cells, HCMV-luciferase reporter, 72 h; active compounds read low; activity change, negative = inhibition, % at 57.5 µM; 4.5% of 410,000 active; AID 1259415, 2018; in the data active means activity change below about -60%; inconclusive means no clear call, values can overlap the other calls; inactive means above about -39%
#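 Cell-based, HFFs, 1000 cells/well, 16 h 37C; cpds in DMSO + HCMV-luc, MOI 1 PFU/cell; 72 h 37C; OneGlo luminescence after 5 min RT; norm. to buffer vs Salinomycin 10uM.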
# Giardia growth – qHTS Assay for Inhibitors of Fructose-1,6-bisphosphate Aldolase from Giardia Lamblia: Giardia lamblia growth inhibition. shares compounds with Giardia FBPA inh-1. Giardia lamblia trophozoite growth inhibition. Potency, µM (titrated, usually from 57.5 µM), for inactives: at the top dose activity change, negative = inhibition, hits mostly inhibitors. 5% of 1,500 active;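 further: potency means the concentration at half of the fitted maximal effect; trophozoites exposed to compound for 48 h at 37 °C; nearly all actives have a fitted effect of over 70% in size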
# Mammal cell tox – qHTS Assay for Inhibitors of Fructose-1,6-bisphosphate Aldolase from Giardia Lamblia: Mammalian cellular toxicity | 4% of 1,500 active | mammalian cell viability counter-screen, qHTS | Potency, µM (titrated, usually from 57.5 µM), for the others: at the top dose viability change, negative = toxicity, hits mostly inhibitors | shares compounds with Giardia FBPA inh-1;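 further: Chinese hamster ovary cells used as mammalian cytotoxicity surrogate; viability measured as cellular ATP by luminescence; potency means the concentration at half of the fitted maximal effect; compound exposure lasted 48 h before reading; nearly all actives have a fitted effect of over 60% in size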
# Giardia FBPA inh-2 – qHTS Assay for Inhibitors of Fructose-1,6-bisphosphate Aldolase from Giardia Lamblia: Primary screen confirmation; shares compounds with Giardia FBPA inh-1; purified Giardia aldolase enzyme activity, qHTS; Potency, µM (highest dose often 57.5 µM), inactives show top-dose activity change, negative = inhibition, hits mostly inhibitors; 5% of 1,500 active; AID 2787, 2010; further: potency means the concentration at half of the fitted maximal effect; nearly all actives have a fitted effect of over 45% in size
# Rabbit aldolase – qHTS Assay for Inhibitors of Fructose-1,6-bisphosphate Aldolase from Giardia Lamblia: Rabbit FBPA Selectivity. shares compounds with Giardia FBPA inh-1. Rabbit muscle FBPA enzyme inhibition, selectivity counter-screen. Potency, µM (titrated, usually from 57.5 µM), for inactives: at the highest dose activity, negative = inhibition, hits mostly inhibitors. 4% of 1,500 active; further: potency means the concentration at half of the fitted maximal effect; nearly all actives have a fitted effect of over 60% in size
# Target sequence (P00883 whole entry, looked up): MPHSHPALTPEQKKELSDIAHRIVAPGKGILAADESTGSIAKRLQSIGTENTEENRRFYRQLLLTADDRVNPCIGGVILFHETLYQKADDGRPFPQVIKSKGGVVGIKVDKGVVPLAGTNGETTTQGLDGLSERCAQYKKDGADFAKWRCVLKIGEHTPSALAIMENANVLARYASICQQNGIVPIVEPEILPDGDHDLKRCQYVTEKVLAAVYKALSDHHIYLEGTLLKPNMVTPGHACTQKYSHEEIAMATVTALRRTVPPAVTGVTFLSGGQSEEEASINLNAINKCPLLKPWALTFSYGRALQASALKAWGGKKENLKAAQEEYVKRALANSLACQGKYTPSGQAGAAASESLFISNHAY
# GAPDH coupling – qHTS Assay for Inhibitors of Fructose-1,6-bisphosphate Aldolase from Giardia Lamblia: Coupling assay counterscreen confirmation | shares compounds with Giardia FBPA inh-1 | GAPDH coupling enzyme counterscreen, biochemical, qHTS | Potency, µM (series often up to 57.5 µM), without a hit: at the highest dose activity change, negative = inhibition, most hits filed as inhibitors | 6% of 1,500 active | AID 2795, 2010; further: potency means the concentration at half of the fitted maximal effect; nearly all actives have a fitted effect of over 55% in size
# * = called active by the depositor; ? = inconclusive; . = no result shown; [ ] = dose if it differs, or a comment. Sampled rows, rich in hits. Any-hit rate of the full collection: about 14%. Unless noted, the call rests on the fitted dose curve; in most records, active means well fitted curve in the direction sought with a large enough effect; inconclusive means small, poorly fitted or top-dose-only effect, or another doubt; inactive means no such curve, though single readings can be large; an effect the other way counts as inactive or inconclusive. On the % scale 0 is the no-effect control and ±100 the full control effect.
SMILES,Pf growth 96h,Giardia FBPA inh-1,Pf growth 48h,Sm TGR block,HCMV antiviral,Giardia growth,Mammal cell tox,Giardia FBPA inh-2,Rabbit aldolase,GAPDH coupling
O=C(O)c1cc(-c2cc(C(=O)O)c3ccccc3n2)nc2ccccc12,-13%,2.5µM*,21%,-7%,.,-13%[38.3 µM],-11%,-2%,4%,-6%
O=C(c1ccc(CS(=O)Cc2ccccc2Cl)o1)N1CCN(c2ccccn2)CC1 (centres undefined),-11%,4%,-28%,?,-13,.,.,.,.,.
CCNc1ncc2nc(-c3cc(F)cc(F)c3)c(=O)n(CCOC)c2n1,.,0%,.,.,.,.,.,.,.,.
CCCCOc1cccc(C(=O)N2CCN(CCc3ccncc3)CC2)c1,.,.,.,-26%,4,.,.,.,.,.
NCc1c(O)ccc2ccccc12,?,-10%,14%,13µM*,15,-2%[38.3 µM],-9%,1.6µM*,?,?
O=[N+]([O-])c1cccc(CN2CCN(Cc3ccc(Cl)cc3)CC2)c1,0%,18µM*,12%,1%,-77*,?,-11%,6%,2%,9%
O=C(NC(=S)N1CCN(C/C=C/c2ccccc2)CC1)c1ccc(Cl)nc1,?,7.9µM*,?,-17%,-14,-14%[38.3 µM],?,-2%,4%,-8%
COc1cc(C(=O)NC(=S)N2CCCCCC2)cc(OC)c1OC,28%,16µM*,?,13%,-31,?,-6%,-3%,3%,10%
O=C(COc1ccc(Cl)cc1Br)Nc1ccncc1,?,-6%,1%,0%,14,.,.,.,.,.
CCCN(C(=O)c1cc2c(=O)oc3ccccc3c2s1)c1ccc(CC)cc1,.,.,.,8%,4,.,.,.,.,.
Cn1c(-c2cccc(F)c2)cc2cnc(Nc3cccnc3)cc21,.,.,.,.,7,.,.,.,.,.
CCSS(=O)(=O)c1cccc2cccnc12,24%,16µM*,1%,4%,-29,-18%[10.4 µM],-4%,-10%,?,?
COc1cccc(CN2CCN(Cc3cc(OC)c(OC)cc3OC)CC2)c1,5%,14µM*,-22%,0%,6,-25%,4%,-5%,5%,5%
Cc1ccc(C(=O)NCC(=O)OCC(=O)/C=C2\N(C)c3ccccc3C2(C)C)cc1C,-2%,-3%,14%,-17%,8,.,.,.,.,.
COc1ccc(Br)cc1CNc1ccccc1,0%,28µM*,7%,0%,-30,?,-2%,-5%,-6%,0%
C[C@H]1CN([C@@H](C)CO)S(=O)(=O)c2ccc(Br)cc2O[C@@H]1CN(C)Cc1cccc(F)c1,.,.,.,.,-20,.,.,.,.,.
Cn1c(SCc2ccc(Cl)cc2)nc(C(F)(F)F)cc1=O,-19%,-4%,53%,4%,-10,.,.,.,.,.
CCCNC(=O)OC[C@@H]1O[C@H](CCO/N=C\[C@@H](OC)[C@H](C)/C=C\CC(=O)OC)C=C[C@@H]1Oc1ccc(OC)cc1,.,1%[12.9 µM],.,.,.,.,.,.,.,.
O=[N+]([O-])c1ccccc1/C=N/n1c(C(F)(F)F)n[nH]c1=S,34%,18µM*,2%,-7%,6,-2%[10.4 µM],4%,?,?,?
CCOC(=O)c1sc(NC(=O)C2CC2)cc1C,?,0%,?,-1%,-1,.,.,.,.,.
Cc1cc(C)c(S(=O)(=O)N2CCN(CCN3C(=O)c4cccc5cccc(c45)C3=O)CC2)cc1[N+](=O)[O-],?,6%,16%,0%,.,.,.,.,.,.
CCN1CCN(C(=S)c2ccc(OC)cc2)CC1,23%,4.5µM*,14%,2%,31,3%[38.3 µM],1%,-5%,3%,-8%
CC(C(=O)NC(c1ccccc1)c1ccccc1)N1CCOCC1 (centres undefined),19%,-5%,4%,-4%,3,.,.,.,.,.
COc1ccc(-n2c(-c3ccc(Br)cc3)nc(=S)c3c2CCCC3)cc1,?,9%,7%,?,-25,.,.,.,.,.
O=C(COc1cccnc1[N+](=O)[O-])N1CCN(C(=O)c2ccco2)CC1,-3%,18µM*,5%,4%,-9,6%[10.4 µM],2%,-6%,8%,-2%
SMILES,Pf growth 96h,Giardia FBPA inh-1,Pf growth 48h,Sm TGR block,HCMV antiviral,Giardia growth,Mammal cell tox,Giardia FBPA inh-2,Rabbit aldolase,GAPDH coupling
O=c1cc(-c2ccc(O)cc2)oc2c(O)c(O)c(O)c(O)c12,19%,6.3µM*,1%,4µM*,-33,-8%[38.3 µM],-10%,21µM*,18µM*,?
COc1ccc(N2C(=O)[C@H]3[C@@H](C2=O)C2c4ccccc4C=NN2[C@H]3C(=O)C(C)(C)C)cc1 (some centres undefined),0%,-7%,-2%,4%,?,.,.,.,.,.
O=C(O)CC(Cn1[nH]nnc1=S)c1ccccc1 (centres undefined),10%,16µM*,.,1%,-15,66%,-9%,-12%,4%,7%
CC(C)NC(=O)C1CCCN(S(=O)(=O)c2ccc3c(ccn3C)c2)C1 (centres undefined),.,.,.,-15%,11,.,.,.,.,.
CC(C(=O)NC1C(=O)N2C(C(=O)O)=C(CSc3nnnn3C)CSC12)n1cc(Cl)cn1 (centres undefined),?,18µM*,22%,?,5,13%[10.4 µM],-4%,1%,2%,2%
Cc1onc(-c2ccccc2Cl)c1C(=O)OCC(=O)N1CCC(C)CC1,.,.,.,.,-10,.,.,.,.,.
Cc1nc(C(F)(F)F)c(C(=O)N/N=C(\N)c2ccccn2)s1,?,4.5µM*,?,-7%,-34,32µM*,40µM*,?,-21%,-26%
O=C(O)Cc1sc(Nc2ccc(Cl)cc2)nc1-c1cccs1,95%,18µM*,82%,-24%,7,15%,-5%,3%,9%,2%
CC(C)(C)C1N=C(c2ccc3ccccc3c2)OC1=O (centres undefined),22%,.,28%,-22%,35,.,.,.,.,.
COc1ccc(S(=O)(=O)NNC(N)=S)cc1,24%,10µM*,22%,5%,15,-1%[38.3 µM],11%,0%,4%,8%
